Experimental data published in paper PMC7819943, “Rice protein-binding microarrays: a tool to detect cis-acting elements near promoter regions in rice”.
Over roughly 39,000 sequences, “fluorescence intensity (a.u.)” has its median near 4,300; the highest 2% begin near 39,000. For the sample, the highest values were picked, then their nearest neighbours and some sequences at random.

biological target: T1, OsSMF1 (Oryza sativa, UniProt Q6ZLB0 1-436); assay: protein-binding microarray (RPBM); PBS, 2% BSA, 51.3 ng/ul salmon testes DNA, 50 uM zinc acetate, 200 nM TF, 25 C, 1 h; high values mean tight binding; details: protein: recombinant; tags: N-terminal polyhistidine and DsRed monomer fusion (pET32a); chain copies: 2; label: CyDye5-dUTP incorporated in the synthesized complementary strand; 3' TTTTT single-stranded linker to array surface; dsDNA, one strand shown
T1 sequence: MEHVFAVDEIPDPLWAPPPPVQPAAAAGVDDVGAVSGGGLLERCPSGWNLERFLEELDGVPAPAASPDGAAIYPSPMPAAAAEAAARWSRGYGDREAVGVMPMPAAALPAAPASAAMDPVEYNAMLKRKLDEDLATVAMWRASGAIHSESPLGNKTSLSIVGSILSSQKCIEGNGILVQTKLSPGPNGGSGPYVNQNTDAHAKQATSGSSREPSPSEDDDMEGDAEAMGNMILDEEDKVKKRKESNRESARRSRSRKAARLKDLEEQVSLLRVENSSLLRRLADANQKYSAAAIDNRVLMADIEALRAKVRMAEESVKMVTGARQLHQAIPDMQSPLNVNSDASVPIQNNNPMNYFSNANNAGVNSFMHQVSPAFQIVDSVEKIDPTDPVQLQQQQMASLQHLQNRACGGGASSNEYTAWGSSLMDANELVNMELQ
Summary of the method: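 Binding signal here means per-feature fluorescence intensity in arbitrary units. The values were read on an Axon 4000B scanner after a custom Agilent array, double-stranded by primer extension with Cy5-dUTP, was incubated with 200 nM protein at 25 °C for 1 h in PBS with 2% BSA, salmon testes DNA and 50 µM zinc acetate, then washed. The proteins were transcription factors with an N-terminal polyhistidine tag and DsRed, expressed in E. coli BL21-CodonPlus and purified on Ni–NTA.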

How did the binding signal turn out when “CCCTTCGTCGACACGCACCCCTGACCTCATATTTTCGCTTCGGAGTCACCTAGTGCAG” was run?
The binding signal was 5650 fluorescence intensity (a.u.).

How did the binding signal turn out when “ATGCCATGCCAACGCACTATGCCTGGTATCCTTAGCCATCCGGAGTCACCTAGTGCAG” was run?
The binding signal was 4060 fluorescence intensity (a.u.).

“AAAAGATTCGTCTCGCAATTTACACGTAACCTGTGTAATTCGGAGTCACCTAGTGCAG” was tested. Which binding signal did it give?
The binding signal was 7350 fluorescence intensity (a.u.).

With “ACTAAACAGATTTTCTTTAAAGTTTATGCAGAAAAGTTTCCGGAGTCACCTAGTGCAG” as the sequence, how does the binding signal read?
The binding signal was 5060 fluorescence intensity (a.u.).

With “AATCGATTCGAAATCCACACCGCTACTACGGCTAATTACGCGGAGTCACCTAGTGCAG” as the sequence, how does the binding signal read?
Its binding signal is 3870 fluorescence intensity (a.u.).

“TTATATTTTAATTAAAACTATTATAATACACAATACGTCACGGAGTCACCTAGTGCAG” was tested. Which binding signal did it give?
The binding signal was 7060 fluorescence intensity (a.u.).

“ACGACACTACCAATTGTTTGGCCTTCAATCCAAACTAGCACGGAGTCACCTAGTGCAG” was tested. Which binding signal did it give?
Its binding signal is 3500 fluorescence intensity (a.u.).

With “GATGGAGACCCTGTGCGAACTGACAGTAATAGGGCTGGAACGGAGTCACCTAGTGCAG” as the sequence, how does the binding signal read?
The binding signal was 39400 fluorescence intensity (a.u.).

How did the binding signal turn out when “CACGCAGTAGGGATCGAGGATGTCGTACGCGTACCTCTTCCGGAGTCACCTAGTGCAG” was run?
The binding signal was 26100 fluorescence intensity (a.u.).

“TTCGCGCGCCACCTCCTCGCGCTCGCCTGCTTCTTCTCCCCGGAGTCACCTAGTGCAG” was tested. Which binding signal did it give?
Its binding signal is 3380 fluorescence intensity (a.u.).

With “TCCCGAAACCCGACACGCGGCACCGATCGATCGATCGATCCGGAGTCACCTAGTGCAG” as the sequence, how does the binding signal read?
Its binding signal is 3240 fluorescence intensity (a.u.).

“AGTATGCTTTTCTTAACGATGACGTCAGCATACACCTCGGCGGAGTCACCTAGTGCAG” was tested. Which binding signal did it give?
Its binding signal is 45200 fluorescence intensity (a.u.).

“TTTACCATTGCGGGTGCTCTAATAGGTGGCATGCCATGCGCGGAGTCACCTAGTGCAG” was tested. Which binding signal did it give?
Its binding signal is 4740 fluorescence intensity (a.u.).

Which binding signal does the source give for “GAGAATTTGCTACTAATTGACTTACCAATTTGGAATTTACCGGAGTCACCTAGTGCAG” here?
The binding signal was 46100 fluorescence intensity (a.u.).

“AATTTAACTCTTTCCCGCGTGGATGGCCGCATATATATGCCGGAGTCACCTAGTGCAG” was tested. Which binding signal did it give?
Its binding signal is 3460 fluorescence intensity (a.u.).

Which binding signal does the source give for “GTCCCCGGCCTCGGCGCGCGGCGAGCACCGTGCCGCCCCACGGAGTCACCTAGTGCAG” here?
Its binding signal is 24000 fluorescence intensity (a.u.).

How did the binding signal turn out when “CAATATGACATTGTATATGTGAATTGAGTGTAACTTGGTTCGGAGTCACCTAGTGCAG” was run?
The binding signal was 3290 fluorescence intensity (a.u.).

With “CGCATCCCGGCCCATCCGCCTCGTCAGCGGCGGCGCACCACGGAGTCACCTAGTGCAG” as the sequence, how does the binding signal read?
Its binding signal is 10800 fluorescence intensity (a.u.).

Which binding signal does the source give for “TCACCACCTCACTCCACTAACCAGAGAGAGAACGCAGCTACGGAGTCACCTAGTGCAG” here?
The binding signal was 21000 fluorescence intensity (a.u.).

For “CCCATGGCGTGCCACTCCGGCGGTCCGGCCGCCACGTCAGCGGAGTCACCTAGTGCAG”, which binding signal is on record?
The binding signal was 38500 fluorescence intensity (a.u.).

With “CAAGTGGGGACAGCGCCACGTGCGCGCTCGCTCTTCTCCACGGAGTCACCTAGTGCAG” as the sequence, how does the binding signal read?
The binding signal was 11500 fluorescence intensity (a.u.).

With “CCTAAAATACATGACCAGCCCACACAGGACTTAACCCACACGGAGTCACCTAGTGCAG” as the sequence, how does the binding signal read?
Its binding signal is 3230 fluorescence intensity (a.u.).

With “ACCGGGTTCCACATGTCATACACACATTACGTCTTGGAGTCGGAGTCACCTAGTGCAG” as the sequence, how does the binding signal read?
Its binding signal is 4450 fluorescence intensity (a.u.).

How did the binding signal turn out when “GTGATATTCTGTCTTCCTGTGATATCAGCACTGTTTTATGCGGAGTCACCTAGTGCAG” was run?
The binding signal was 3450 fluorescence intensity (a.u.).

“TATCAAATTATAGCGCAATTAGGCTCAAAAGATTCAGATTCGGAGTCACCTAGTGCAG” was tested. Which binding signal did it give?
Its binding signal is 26600 fluorescence intensity (a.u.).

How did the binding signal turn out when “CTAGTTTACATCTGCAATGTCATGATTTATTTATGGAATACGGAGTCACCTAGTGCAG” was run?
The binding signal was 19500 fluorescence intensity (a.u.).

How did the binding signal turn out when “ATAGAAACATAGCGTGACACAACATAACAAACCAATGCAACGGAGTCACCTAGTGCAG” was run?
The binding signal was 4630 fluorescence intensity (a.u.).

How did the binding signal turn out when “GTTTGAATAGGTCTTTCGTCCCACGTGGCATTGACGTGGCCGGAGTCACCTAGTGCAG” was run?
Its binding signal is 45700 fluorescence intensity (a.u.).

Which binding signal does the source give for “GATTTGCTTACATGAATAAGGTTGATTTGCATCGGCAAGACGGAGTCACCTAGTGCAG” here?
The binding signal was 4000 fluorescence intensity (a.u.).

Which binding signal does the source give for “TAATTCAGCTTAATAAATTCGTCCAGCTGTTTACTGACTGCGGAGTCACCTAGTGCAG” here?
The binding signal was 52800 fluorescence intensity (a.u.).

Which binding signal does the source give for “CGTCTCGCCGGAGCGTTGACGAGGACCTCTCTACTCTTCACGGAGTCACCTAGTGCAG” here?
Its binding signal is 3680 fluorescence intensity (a.u.).

For “GAAACCCGGCCACATCACTCCTTCCCTATGCTCCAGTGAGCGGAGTCACCTAGTGCAG”, which binding signal is on record?
The binding signal was 8040 fluorescence intensity (a.u.).

Which binding signal does the source give for “GGAGTAGATATTATCACTAGCTAGTCACACGGACACAGTGCGGAGTCACCTAGTGCAG” here?
The binding signal was 4900 fluorescence intensity (a.u.).

How did the binding signal turn out when “ACTCCGGTTTTATCCGACGTGGCAGCTGACTCAGCATGGGCGGAGTCACCTAGTGCAG” was run?
The binding signal was 44300 fluorescence intensity (a.u.).

With “TTCTTCTTGGTGGTGGTGGGGCCTGGAAACTATGTGACTTCGGAGTCACCTAGTGCAG” as the sequence, how does the binding signal read?
The binding signal was 4270 fluorescence intensity (a.u.).

How did the binding signal turn out when “TGATTGTGACACTAGCACGACGCACTTTCCTCTATATACACGGAGTCACCTAGTGCAG” was run?
Its binding signal is 3630 fluorescence intensity (a.u.).

Which binding signal does the source give for “AGTATCTCTTTCACAAAAGCCTACGTCATCTTTAAATTAGCGGAGTCACCTAGTGCAG” here?
The binding signal was 5060 fluorescence intensity (a.u.).

For “AGCTTCGCACTGGGCACGTGTGCCTGTGTGTGGGAGTCAGCGGAGTCACCTAGTGCAG”, which binding signal is on record?
Its binding signal is 4070 fluorescence intensity (a.u.).

How did the binding signal turn out when “GCAAAAGCATCTTGGAGGAGATACAGTCAGCTGGCAATCCCGGAGTCACCTAGTGCAG” was run?
The binding signal was 4160 fluorescence intensity (a.u.).

“GGAAATAGTAAATAGCTACTACCAAGCCATAAGCTTACTACGGAGTCACCTAGTGCAG” was tested. Which binding signal did it give?
Its binding signal is 17900 fluorescence intensity (a.u.).

“GTACGCGAGCATCCCGGCGTTGTCGAGGCGCTCCAGGACGCGGAGTCACCTAGTGCAG” was tested. Which binding signal did it give?
Its binding signal is 40200 fluorescence intensity (a.u.).

“AGTAGAGAGATCTTGACAAAGTCATCGGTGATGAAGTCGACGGAGTCACCTAGTGCAG” was tested. Which binding signal did it give?
Its binding signal is 3570 fluorescence intensity (a.u.).

Which binding signal does the source give for “GTTCAGCTATCAAAGTCCCTGAATAGTTTAGATTTACATTCGGAGTCACCTAGTGCAG” here?
The binding signal was 14100 fluorescence intensity (a.u.).

“GGTGCCCTAATAAGTACGGTGGTTGAACATTACACAATTCCGGAGTCACCTAGTGCAG” was tested. Which binding signal did it give?
Its binding signal is 3770 fluorescence intensity (a.u.).
